The target of assay [1] is T1, Interleukin-1 receptor-associated kinase 4 (Homo sapiens) (UniProt Q9NWZ3).
T1 sequence (whole entry): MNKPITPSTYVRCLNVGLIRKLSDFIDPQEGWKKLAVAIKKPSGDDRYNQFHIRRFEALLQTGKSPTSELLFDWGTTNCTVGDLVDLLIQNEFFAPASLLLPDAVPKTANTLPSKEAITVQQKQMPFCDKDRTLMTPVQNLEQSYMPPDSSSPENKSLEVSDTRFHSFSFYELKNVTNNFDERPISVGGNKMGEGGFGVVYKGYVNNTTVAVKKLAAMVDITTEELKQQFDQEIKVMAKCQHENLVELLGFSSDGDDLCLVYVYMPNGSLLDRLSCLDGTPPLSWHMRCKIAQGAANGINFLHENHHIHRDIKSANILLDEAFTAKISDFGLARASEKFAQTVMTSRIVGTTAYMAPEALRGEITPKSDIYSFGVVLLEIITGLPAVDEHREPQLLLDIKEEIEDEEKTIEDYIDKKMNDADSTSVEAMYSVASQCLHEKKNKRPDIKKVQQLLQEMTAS
The settings on record: at 1 µM.

Assay [2] deals with T1, Interleukin-1 receptor-associated kinase 4 (Homo sapiens). Particulars: at 10 µM.
Assay [3] deals with T2, Tyrosine-protein kinase ITK/TSK (Homo sapiens) (UniProt Q08881).
T2 sequence (whole entry): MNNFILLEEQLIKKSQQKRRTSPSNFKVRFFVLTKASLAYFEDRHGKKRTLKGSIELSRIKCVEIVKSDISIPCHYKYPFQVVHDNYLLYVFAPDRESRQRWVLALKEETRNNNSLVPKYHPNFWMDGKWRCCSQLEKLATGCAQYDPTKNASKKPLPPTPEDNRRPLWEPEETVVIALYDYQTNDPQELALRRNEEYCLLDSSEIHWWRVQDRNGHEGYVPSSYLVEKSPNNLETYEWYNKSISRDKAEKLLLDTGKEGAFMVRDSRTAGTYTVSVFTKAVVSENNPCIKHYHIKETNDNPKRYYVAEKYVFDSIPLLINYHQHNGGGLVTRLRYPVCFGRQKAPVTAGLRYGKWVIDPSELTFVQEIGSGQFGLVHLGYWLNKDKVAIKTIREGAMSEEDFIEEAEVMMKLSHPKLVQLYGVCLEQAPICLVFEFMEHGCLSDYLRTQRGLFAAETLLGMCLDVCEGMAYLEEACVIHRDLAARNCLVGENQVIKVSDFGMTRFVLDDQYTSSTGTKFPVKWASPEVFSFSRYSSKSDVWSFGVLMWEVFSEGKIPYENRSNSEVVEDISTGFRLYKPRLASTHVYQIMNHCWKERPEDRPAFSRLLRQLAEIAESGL
The settings on record: at 1 µM.

Assay [4] deals with T2, Tyrosine-protein kinase ITK/TSK (Homo sapiens). The settings on record: at 10 µM.
Assay [5] addresses Tyrosine-protein kinase JAK2 (Homo sapiens) (UniProt O60674). The settings on record: at 1 µM.
Assay [6] has the same target. The settings on record: at 10 µM.
Assay [7] has as its target T3, Tyrosine-protein kinase JAK3 (Homo sapiens) (UniProt P52333).
T3 sequence (whole entry): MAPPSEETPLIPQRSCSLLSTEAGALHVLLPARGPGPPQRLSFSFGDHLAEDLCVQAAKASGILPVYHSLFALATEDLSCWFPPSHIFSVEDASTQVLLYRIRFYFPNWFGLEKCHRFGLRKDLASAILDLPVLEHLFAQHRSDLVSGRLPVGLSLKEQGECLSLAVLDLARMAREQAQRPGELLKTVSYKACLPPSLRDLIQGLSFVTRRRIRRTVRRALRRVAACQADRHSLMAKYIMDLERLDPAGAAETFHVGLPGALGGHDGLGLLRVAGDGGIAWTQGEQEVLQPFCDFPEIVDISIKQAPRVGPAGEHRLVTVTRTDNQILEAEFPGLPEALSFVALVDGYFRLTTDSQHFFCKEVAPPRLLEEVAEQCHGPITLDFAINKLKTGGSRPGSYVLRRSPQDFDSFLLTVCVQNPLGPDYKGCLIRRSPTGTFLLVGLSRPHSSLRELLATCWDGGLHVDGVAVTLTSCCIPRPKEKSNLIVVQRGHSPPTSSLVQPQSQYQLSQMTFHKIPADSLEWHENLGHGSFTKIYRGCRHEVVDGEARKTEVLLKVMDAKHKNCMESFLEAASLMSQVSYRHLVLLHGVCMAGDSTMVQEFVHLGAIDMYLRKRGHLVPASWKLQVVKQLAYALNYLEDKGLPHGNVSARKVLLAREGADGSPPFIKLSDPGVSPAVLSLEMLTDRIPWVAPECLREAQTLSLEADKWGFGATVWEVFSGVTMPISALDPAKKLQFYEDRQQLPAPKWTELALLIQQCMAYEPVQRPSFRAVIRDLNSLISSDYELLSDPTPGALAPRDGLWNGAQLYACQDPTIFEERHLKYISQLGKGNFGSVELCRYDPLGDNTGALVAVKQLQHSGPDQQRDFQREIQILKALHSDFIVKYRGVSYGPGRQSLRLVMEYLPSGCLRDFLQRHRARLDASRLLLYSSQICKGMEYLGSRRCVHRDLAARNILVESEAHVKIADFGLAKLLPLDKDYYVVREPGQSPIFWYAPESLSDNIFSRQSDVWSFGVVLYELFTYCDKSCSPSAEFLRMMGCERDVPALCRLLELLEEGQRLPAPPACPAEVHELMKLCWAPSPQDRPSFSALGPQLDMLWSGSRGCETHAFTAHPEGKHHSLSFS
The settings on record: at 1 µM.

Assay [8] deals with T3, Tyrosine-protein kinase JAK3 (Homo sapiens). Particulars: at 10 µM.
Assay [9] has as its target Mitogen-activated protein kinase 10 (Homo sapiens) (UniProt P53779). The settings on record: at 1 µM.
Assay [10] has the same target. The settings on record: at 10 µM.
The target in assay [11] is Vascular endothelial growth factor receptor 2 (Homo sapiens) (UniProt P35968). The settings on record: at 1 µM.
For assay [12] the target is unchanged. Particulars: at 10 µM.
Assay [13] has as its target LIM domain kinase 1 (Homo sapiens) (UniProt P53667). The settings on record: at 1 µM.
For assay [14] the target is unchanged. The settings on record: at 10 µM.
Assay [15] concerns the target Insulin receptor-related protein (Homo sapiens) (UniProt P14616). Particulars: at 1 µM.
Assay [16] shares this target. Particulars: at 10 µM.
For assay [17], the target named is Mitogen-activated protein kinase 8 (Homo sapiens) (UniProt P45983). Particulars: at 1 µM.
Mitogen-activated protein kinase 8 (Homo sapiens), sequence (P45983 whole entry): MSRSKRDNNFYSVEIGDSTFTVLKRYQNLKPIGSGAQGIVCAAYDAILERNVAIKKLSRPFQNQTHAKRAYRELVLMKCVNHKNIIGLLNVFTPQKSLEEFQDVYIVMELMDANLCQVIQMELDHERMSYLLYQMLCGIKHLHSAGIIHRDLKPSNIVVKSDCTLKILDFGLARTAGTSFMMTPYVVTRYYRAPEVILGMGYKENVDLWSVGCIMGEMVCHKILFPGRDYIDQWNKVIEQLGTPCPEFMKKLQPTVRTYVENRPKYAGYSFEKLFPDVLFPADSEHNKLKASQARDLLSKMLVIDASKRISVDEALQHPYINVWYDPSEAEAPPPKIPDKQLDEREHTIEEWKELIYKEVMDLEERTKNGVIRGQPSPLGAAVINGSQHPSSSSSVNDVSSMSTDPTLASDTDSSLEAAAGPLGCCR
Assay [18] has the same target. Particulars: at 10 µM.
In assay [19] the target is Mitogen-activated protein kinase 9 (Homo sapiens) (UniProt P45984). The settings on record: at 1 µM.
Mitogen-activated protein kinase 9 (Homo sapiens), sequence (P45984 whole entry, looked up): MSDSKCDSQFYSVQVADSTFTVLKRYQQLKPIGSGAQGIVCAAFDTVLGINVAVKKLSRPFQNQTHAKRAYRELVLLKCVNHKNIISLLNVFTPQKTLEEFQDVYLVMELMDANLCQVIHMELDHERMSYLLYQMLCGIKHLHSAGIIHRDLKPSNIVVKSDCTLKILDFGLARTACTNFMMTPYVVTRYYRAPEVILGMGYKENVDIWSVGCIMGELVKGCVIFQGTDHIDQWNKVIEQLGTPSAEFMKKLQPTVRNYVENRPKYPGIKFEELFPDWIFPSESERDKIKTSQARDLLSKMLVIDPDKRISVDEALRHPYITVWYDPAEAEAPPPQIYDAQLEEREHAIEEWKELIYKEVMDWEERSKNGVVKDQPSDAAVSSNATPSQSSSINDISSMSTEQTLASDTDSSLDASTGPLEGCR
Assay [20] shares this target. Particulars: at 10 µM.

The values that follow come from ChEMBL document CHEMBL2218924, “A broad activity screen in support of a chemogenomic map for kinase signalling research and drug discovery” (Biochem J, 2013).

LIM domain kinase 1 (Homo sapiens), sequence (P53667 whole entry, looked up, the tested form may be a part): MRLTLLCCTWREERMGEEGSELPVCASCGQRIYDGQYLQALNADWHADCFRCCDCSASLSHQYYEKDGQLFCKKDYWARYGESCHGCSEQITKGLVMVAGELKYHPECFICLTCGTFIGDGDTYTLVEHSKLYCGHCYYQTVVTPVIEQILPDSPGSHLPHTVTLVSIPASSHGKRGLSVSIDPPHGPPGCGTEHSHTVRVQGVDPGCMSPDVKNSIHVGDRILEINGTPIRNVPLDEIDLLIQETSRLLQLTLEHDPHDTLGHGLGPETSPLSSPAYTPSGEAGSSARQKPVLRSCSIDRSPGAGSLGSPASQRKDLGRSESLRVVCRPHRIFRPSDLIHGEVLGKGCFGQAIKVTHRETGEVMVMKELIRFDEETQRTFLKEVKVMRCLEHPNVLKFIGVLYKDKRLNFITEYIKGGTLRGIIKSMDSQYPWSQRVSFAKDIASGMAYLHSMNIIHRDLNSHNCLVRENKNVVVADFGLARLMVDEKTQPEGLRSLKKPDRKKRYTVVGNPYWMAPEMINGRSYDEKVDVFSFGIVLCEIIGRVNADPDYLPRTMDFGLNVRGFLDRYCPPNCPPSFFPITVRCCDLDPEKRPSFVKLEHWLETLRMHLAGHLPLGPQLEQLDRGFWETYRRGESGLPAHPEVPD
Insulin receptor-related protein (Homo sapiens), sequence (P14616 27-742 limits assumed): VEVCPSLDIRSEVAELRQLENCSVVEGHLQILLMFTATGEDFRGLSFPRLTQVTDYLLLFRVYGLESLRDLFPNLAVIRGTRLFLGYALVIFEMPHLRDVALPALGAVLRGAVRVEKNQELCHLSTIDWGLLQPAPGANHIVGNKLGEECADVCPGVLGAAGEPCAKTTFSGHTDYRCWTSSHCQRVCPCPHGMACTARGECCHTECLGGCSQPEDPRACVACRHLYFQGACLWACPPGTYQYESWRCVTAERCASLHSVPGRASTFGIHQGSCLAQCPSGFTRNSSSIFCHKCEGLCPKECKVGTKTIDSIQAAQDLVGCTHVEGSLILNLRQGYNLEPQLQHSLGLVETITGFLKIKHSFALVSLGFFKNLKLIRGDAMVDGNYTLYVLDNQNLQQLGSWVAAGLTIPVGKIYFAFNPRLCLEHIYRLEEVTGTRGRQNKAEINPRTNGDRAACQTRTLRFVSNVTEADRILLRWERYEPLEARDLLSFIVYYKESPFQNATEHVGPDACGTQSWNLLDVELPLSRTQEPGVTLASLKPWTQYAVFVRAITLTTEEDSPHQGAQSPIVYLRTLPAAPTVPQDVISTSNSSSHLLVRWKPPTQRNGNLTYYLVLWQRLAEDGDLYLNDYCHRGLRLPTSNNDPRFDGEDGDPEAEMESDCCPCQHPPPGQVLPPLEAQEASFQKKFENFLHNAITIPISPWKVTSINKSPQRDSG
Insulin receptor-related protein (Homo sapiens), sequence (P14616 747-1297 limits assumed): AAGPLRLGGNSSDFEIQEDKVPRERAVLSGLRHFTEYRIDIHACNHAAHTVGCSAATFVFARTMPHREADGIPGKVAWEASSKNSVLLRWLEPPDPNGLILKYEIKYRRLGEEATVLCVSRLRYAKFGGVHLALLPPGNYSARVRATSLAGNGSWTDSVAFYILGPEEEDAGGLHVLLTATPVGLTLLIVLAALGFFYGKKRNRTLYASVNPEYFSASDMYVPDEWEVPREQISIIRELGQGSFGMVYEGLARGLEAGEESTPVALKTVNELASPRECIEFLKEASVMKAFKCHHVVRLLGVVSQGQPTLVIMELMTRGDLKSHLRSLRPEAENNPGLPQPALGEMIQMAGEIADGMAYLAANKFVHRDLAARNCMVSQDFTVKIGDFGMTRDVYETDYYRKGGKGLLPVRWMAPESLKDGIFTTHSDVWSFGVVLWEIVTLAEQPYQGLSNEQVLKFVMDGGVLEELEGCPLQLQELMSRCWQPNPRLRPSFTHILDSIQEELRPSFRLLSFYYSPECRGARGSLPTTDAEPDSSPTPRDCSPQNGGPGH
Mitogen-activated protein kinase 10 (Homo sapiens), sequence (P53779 whole entry): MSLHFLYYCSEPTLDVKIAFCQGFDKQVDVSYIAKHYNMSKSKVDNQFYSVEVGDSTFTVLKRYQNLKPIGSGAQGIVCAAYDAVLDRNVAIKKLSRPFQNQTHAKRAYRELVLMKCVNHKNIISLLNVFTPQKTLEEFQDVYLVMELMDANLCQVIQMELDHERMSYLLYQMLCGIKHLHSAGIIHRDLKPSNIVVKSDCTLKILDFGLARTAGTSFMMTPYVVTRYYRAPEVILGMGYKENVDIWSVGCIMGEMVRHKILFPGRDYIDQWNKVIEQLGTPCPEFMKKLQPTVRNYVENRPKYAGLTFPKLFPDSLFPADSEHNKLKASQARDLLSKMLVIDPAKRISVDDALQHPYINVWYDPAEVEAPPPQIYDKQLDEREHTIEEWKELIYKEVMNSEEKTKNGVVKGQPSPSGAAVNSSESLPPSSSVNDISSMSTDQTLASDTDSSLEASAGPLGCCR
Tyrosine-protein kinase JAK2 (Homo sapiens), sequence (O60674 whole entry): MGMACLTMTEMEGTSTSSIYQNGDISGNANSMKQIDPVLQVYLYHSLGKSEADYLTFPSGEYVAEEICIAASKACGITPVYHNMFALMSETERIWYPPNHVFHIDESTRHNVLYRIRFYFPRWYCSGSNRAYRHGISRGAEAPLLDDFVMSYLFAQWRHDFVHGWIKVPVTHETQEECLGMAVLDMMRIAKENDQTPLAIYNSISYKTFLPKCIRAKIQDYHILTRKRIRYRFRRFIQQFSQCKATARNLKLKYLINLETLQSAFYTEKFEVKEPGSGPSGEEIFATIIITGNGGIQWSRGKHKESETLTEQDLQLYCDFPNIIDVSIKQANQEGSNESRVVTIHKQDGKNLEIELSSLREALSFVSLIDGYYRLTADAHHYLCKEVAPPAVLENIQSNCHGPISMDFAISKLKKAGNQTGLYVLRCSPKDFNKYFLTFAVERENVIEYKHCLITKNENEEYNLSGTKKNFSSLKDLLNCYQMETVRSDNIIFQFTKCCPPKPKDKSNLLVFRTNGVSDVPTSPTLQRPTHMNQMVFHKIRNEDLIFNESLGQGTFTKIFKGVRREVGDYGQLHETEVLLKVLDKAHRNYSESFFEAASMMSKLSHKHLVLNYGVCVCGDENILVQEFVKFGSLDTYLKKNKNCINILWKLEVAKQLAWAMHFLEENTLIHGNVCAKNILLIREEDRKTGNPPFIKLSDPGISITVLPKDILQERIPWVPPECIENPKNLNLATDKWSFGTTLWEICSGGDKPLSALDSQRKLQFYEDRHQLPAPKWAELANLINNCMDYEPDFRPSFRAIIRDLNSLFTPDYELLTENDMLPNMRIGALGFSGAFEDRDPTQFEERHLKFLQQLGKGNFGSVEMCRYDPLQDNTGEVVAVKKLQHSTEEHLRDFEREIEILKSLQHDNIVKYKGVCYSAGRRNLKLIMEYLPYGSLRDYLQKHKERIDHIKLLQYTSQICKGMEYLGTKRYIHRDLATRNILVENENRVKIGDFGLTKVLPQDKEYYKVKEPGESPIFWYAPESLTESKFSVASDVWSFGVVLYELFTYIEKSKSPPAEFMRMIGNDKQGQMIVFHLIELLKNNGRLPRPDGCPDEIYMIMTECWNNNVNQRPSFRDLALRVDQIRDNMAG

Take `CCn1cnc2c(Nc3cccc(Cl)c3)nc(N[C@@H]3CCCC[C@@H]3N)nc21`: the residual activity in [1] came to 85%; in assay [2], 23%; in assay [3] it was 89%; in assay [4] it was 39%; in assay [5], 116%; in assay [6] it was 78%. The residual activity was determined as 112% in assay [7]; 119% in assay [8]; 91% in assay [9]; 84% in assay [10]; 85% in assay [11]; 45% in [12]. The residual activity came out at 89% in assay [13] and 63% in assay [14].

Consider `CC(C)(C)c1cc(C=C(C#N)C#N)cc(Br)c1O`, for which the residual activity turned out to be 112% in [1]; 105% in [15]; 102% in assay [16]; 105% in assay [3]; 104% in [4]; 110% in assay [5]. Further, the residual activity was found to be 113% in [6]; 105% in assay [7]; 116% in assay [17]; 110% in assay [18]; 103% in [19]; 114% in assay [20]. For the same compound, the residual activity in assay [10] came out at 54%; in assay [11], 107%; in assay [12], 83%; in assay [13] it was 111%.

Regarding `O=c1[nH]c2ccccc2n1C1CCN(Cc2ccc(-c3nc4cc5[nH]cnc5cc4nc3-c3ccccc3)cc2)CC1`, the residual activity amounted to 106% in [1]; 93% in assay [2]; 124% in assay [15]; 95% in [16]; 99% in [3]; 95% in assay [4]. Besides, the residual activity in assay [5] was 120%; in [6], 107%; in assay [7] it was 110%; in assay [8], 126%; in assay [17], 110%; in assay [18] it was 86%. The residual activity in [19] was determined as 104%; in assay [20] it was 101%; in [9] it was 105%; in assay [10] it was 69%; in assay [11] it was 107%; in [12], 90%. Also, the residual activity in assay [13] was 115%; in assay [14], 97%.

On to `c1cc(-c2cnn3cc(-c4ccc(OCCN5CCCCC5)cc4)cnc23)ccn1`, for which the residual activity came out at 81% in assay [1]; 18% in assay [2]; 54% in [3]; 9% in assay [4]; 117% in assay [17]; 106% in assay [18]. For the same compound, the residual activity in assay [10] came to 82%; in assay [11], 4%; in assay [12], 1%; in [14], 27%.

With `O=[N+]([O-])/C=C/c1ccc2c(c1)OCO2`, the residual activity in assay [1] came to 116%; in assay [2], 107%; in assay [15], 106%; in assay [16], 82%; in assay [3] it was 105%; in assay [4], 100%. Moreover, the residual activity in assay [5] worked out at 73%; in assay [6] it was 118%; in assay [7], 114%; in assay [8], 108%; in assay [17], 120%; in [18], 102%. Further, the residual activity is 99% in assay [19]; 103% in [20]; 88% in assay [9]; 92% in assay [10]; 101% in [11]; 85% in assay [12]. Also, the residual activity worked out at 114% in [13] and 97% in assay [14].

`COc1ccc2c(c1)/C(=C/c1cnc[nH]1)C(=O)N2`: the residual activity amounted to 42% in assay [4]; 29% in [6]; 48% in assay [7]; 10% in [8]; 82% in [19]; 47% in assay [20]. Moreover, the residual activity in [9] worked out at 80%; in assay [10], 27%; in assay [11] it was 47%; in assay [12] it was 3%; in [14], 48%.

Consider `O=C1NC(=O)c2c1c1c3ccccc3n3c1c1c2c2ccccc2n1C1CCC3O1`, for which the residual activity in assay [1] worked out at 38%; in assay [2] it was 18%; in [15] it was 74%; in assay [16], 63%; in [3], 88%; in [4], 70%. Further, the residual activity in assay [5] amounted to 86%; in [6], 82%; in assay [7], 8%; in assay [8] it was 9%; in assay [9], 63%; in assay [10], 56%. For the same compound, the residual activity in assay [11] came to 38%; in assay [12], 18%.

As for `O=C1c2ccccc2-c2nc3nnnn3nc21`, the residual activity was determined as 129% in assay [1]; 108% in assay [2]; 111% in assay [5]; 103% in assay [7]; 114% in [17]; 83% in [18]. Also, the residual activity in assay [19] turned out to be 109%; in assay [20], 83%; in assay [9], 112%; in assay [10], 100%; in assay [11], 109%; in assay [12] it was 104%.

Consider `CCc1nc(-c2ccc(OC)cc2)[nH]c1-c1ccncc1`, for which the residual activity in assay [5] is 100%; in assay [6], 105%; in assay [7], 113%; in [8], 103%; in assay [17], 104%; in assay [18], 106%. In addition, the residual activity in [19] worked out at 102%; in [20] it was 105%; in assay [9], 126%; in assay [10] it was 123%; in [13], 100%.
